This assay can be described thus: qHTS Assay for Spectroscopic Profiling in A488 Spectral Region. To be noted: compound autofluorescence. The source says: NIH Molecular Libraries Screening Centers Network [MLSCN]
NIH Chemical Genomics Center [NCGC]
Occasionally, the artifactual effect may originate from the compounds own spectral or other biophysical properties which generally tend to track its assay concentration. Pre-screening/profiling the library with respect to the compounds spectral properties should help one exclude false positives early on. While the most informative fluorescent profiling data set is obtained by performing a full excitation and emission scan of each well by using a monochromator-based plate reader, such an approach is practical only on a very limited scale as scanning each well requires long time. An alternative approach, applied here, is to perform plate reader scans using selected excitation and emission wavelength pairs to generate a multidimensional relational database that correlates compound concentration and the respective relative fluorescence intensity at a given wavelength set. A standard curve of Alexa 488 (A488) present on each plate as six-point concentration series, was used to compute a normalized fluorescence response, termed dye-equivalent concentration, for each compound at each concentration.
NCGC Assay Protocol Summary:
100 mM Tris buffer, pH 8.0
The wells in columns 1 through 4 of a Kalypsys polypropylene 1536-well compound plate were filled with standard solutions of fluorophore corresponding to the spectral region of interest. Solutions of A488 were placed in the following wells: Y1, Z1: 3 mM, Y2, Z2: 300 uM, Y3, Z3: 30 uM, Y4, Z4: zero (DMSO), AA1, AB1: 3 uM, AA2, AB2: 900 nM, AA3, AB3: 300 nM, AA4, AB4: zero (DMSO).
Six uL of buffer were dispensed to 1536-well Greiner black plates. Compounds and dye standards (23 nL) were transferred via Kalypsys PinTool. The plates were incubated for 15 min at room temperature, and then read on ViewLux (Perkin-Elmer) High-throughput CCD imager using 480 nm and 540 nm excitation and emission filter set.
Keywords: NIH Roadmap, MLSCN, MLI, MLSMR, qHTS, NCGC, A488, A-488, Fluorescent Profiling.
(In general: qHTS replaces the single test concentration by a dilution series.)

The mark [1] stands for this setting: max dye equivalency: Compound Type: qHTS ECL - SigmaAldrich, hits give high values unless noted, outcome: dye equivalency, Compound Type: qHTS ECL - MLSMR unless noted.

In all, about 59,000 compounds went through this assay and about 60 (0.1%) were called active. No rule for the calls is given here. The sample as a whole holds a higher share of actives than the screen did.

`CCC(=O)Nc1cccc(NC(=O)CSc2nnc(-c3ccc(NS(C)(=O)=O)cc3)n2C)c1`: the outcome under setting [1] was inactive.
With `Cc1noc(C)c1C(=O)OCC(=O)/C=C1\N(C)c2ccccc2C1(C)C`, the result under setting [1] was inactive.
Same read-out and setting: the result for `COC(=O)Cc1c(C)c2ccc(OCC(=O)NCc3ccc4c(c3)OCO4)cc2oc1=O` reads “inactive [dye equivalency, Compound Type: qHTS ECL - DPISMR]”; that for `Cc1nnc(C)n1/N=C/c1ccc(C(C)C)cc1`, “inactive”.
As to `Cc1cnc(CNc2cc(-c3c(C)noc3C)ncn2)cn1`, under setting [1], the outcome is “inactive [dye equivalency, Compound Type: qHTS ECL - Pharmacopeia]”.
Still for that read-out and setting: the value for `CCN(Cc1nc2ccccc2c(=O)[nH]1)Cc1cc(=O)oc2cc(C)c(C)cc12` was “inactive”; that for `CCc1nnc(NC(=O)CSc2nnc(COc3ccc(C#N)cc3)n2-c2ccccc2)s1` was “inactive”.
For the compound `CCC(C)(C)NC(=O)C(c1cccn1C)N(Cc1ccc(C)cc1)C(=O)Cn1nnc2ccccc21` (configuration not stated), the result under setting [1] was inactive.
As for `Cc1ccc(C(=O)NC2CC(C)(C)NC(C)(C)C2)c(C)c1`, the outcome under setting [1] was inactive.
On the same count and under the same terms, the result for `COCCn1c(=O)c(-c2cccs2)nc2cnc(N3CCN(C)CC3)nc21` reads “inactive [dye equivalency, Compound Type: qHTS ECL - Pharmacopeia]”; that for `CCCN1C(=O)C(NS(=O)(=O)c2ccc(N)cc2)(C(F)(F)F)C(C(=O)OC)=C1C` (configuration not stated), “inactive [dye equivalency, Compound Type: qHTS ECL - DPISMR]”; that for `COCCn1c(=O)c(-c2ccccc2)nc2cnc(N3CCOCC3)nc21`, “inactive [dye equivalency, Compound Type: qHTS ECL - Pharmacopeia]”.
Consider `CCC(=O)Nc1ccc(C(=O)Nc2ccc3c(c2)C(=O)N(CC2CCCO2)C3=O)cc1` (configuration not stated), for which, under setting [1], the outcome was “inactive [dye equivalency, Compound Type: qHTS ECL - DPISMR]”.
Still for that read-out and setting: the result for `CCOC(=O)c1c(N)c(C#N)nn1-c1ccccc1C(=O)OC` reads “inactive [dye equivalency, Compound Type: qHTS ECL - DPISMR]”; that for `C=CCN(CC=C)C(=O)CN1C(=O)c2ccccc2C1=O`, “inactive”; that for `CC[C@H](c1ccccc1)c1cc(C(C)(C)C)cc(C(C)(C)C)c1O`, “inactive [dye equivalency, Compound Type: qHTS ECL - NCI]”.
For `COc1ccc(OCC(=O)OCCN(C)C)cc1`, under setting [1], the result was inactive.
Same read-out and setting: the result for `c1ccc(-c2cn3cccnc3n2)cc1` reads “inactive”; that for `O=C(O)C1CCCN1S(=O)(=O)c1ccc2c(c1)CCC2` (configuration not stated), “inactive”; that for `c1ccc(-n2ncc3c2ncn2c(C4CCCCC4)nnc32)cc1`, “inactive [dye equivalency, Compound Type: qHTS ECL - DPISMR]”.
For `Cn1c(=O)[nH]c(=O)c2c1nc(NCCCn1ccnc1)n2Cc1cccc(Br)c1`, the outcome under setting [1] is “inactive [dye equivalency, Compound Type: qHTS ECL - DPISMR]”.
The same measure, in the same setting: the value for `CC1(c2ccccc2Cl)NC(=O)N(CC(=O)NC(=O)NCc2ccco2)C1=O` (configuration not stated) was “inactive”; that for `O=c1c(-c2cc(F)cc(F)c2)nc2cnc(Oc3ccccc3)nc2n1C[C@H]1CCCO1` was “inactive [dye equivalency, Compound Type: qHTS ECL - Pharmacopeia]”; that for `Cc1c(C)c2cc3c4c(oc3c(C)c2oc1=O)CCCC4` was “inactive”.
Same read-out and setting: the result for `CCCOc1ccccc1C(=O)NCCCC(=O)O` reads “inactive”; that for `COc1ccc(-n2c(=O)c(C)nc3cnc(N4CCOCC4)nc32)cc1`, “inactive [dye equivalency, Compound Type: qHTS ECL - Pharmacopeia]”.
Same read-out and setting: the value for `CC(c1ccco1)N(C(=O)c1ccc(S(=O)(=O)N2CCCCC2)cc1)c1ccccn1` (configuration not stated) was “inactive”.
For `COCCn1c(=O)c(CCc2ccccc2)nc2cnc(N3CCNCC3)nc21`, the outcome under setting [1] is “inactive [dye equivalency, Compound Type: qHTS ECL - Pharmacopeia]”.
On the same count and under the same terms, the value for `O=c1cnc2cnc(Nc3ccccc3)nc2n1Cc1ccc(F)cc1` was “inactive [dye equivalency, Compound Type: qHTS ECL - Pharmacopeia]”; that for `Cn1c(=O)c(CCc2ccccc2)nc2cnc(Nc3ccccc3)nc21` was “inactive [dye equivalency, Compound Type: qHTS ECL - Pharmacopeia]”.
As for `O=C1c2ccncc2C(=O)N1C1CCCCC1`, the result under setting [1] was inactive.
On the same count and under the same terms, the result for `Cn1cccc1C(=O)N1CCC2(CC1)CN(c1cccc(-c3ccccc3)c1)C2` reads “inactive [dye equivalency, Compound Type: qHTS ECL - Pharmacopeia]”; that for `c1n[nH]c(NCc2ccc3c(c2)OCO3)n1`, “inactive”; that for `Cc1ccccc1C(OCC(O)CN1CCCCC1CCO)c1ccccc1` (configuration not stated), “inactive”.
On to `Clc1ccc(Cn2ncc3c(NCc4cccnc4)ncnc32)cc1`, for which the outcome under setting [1] is “inactive [dye equivalency, Compound Type: qHTS ECL - DPISMR]”.
For the compound `COc1ccc(NC(=O)N2CC3(CCN(C(C)=O)CC3)C2)cc1`, the outcome under setting [1] was “inactive [dye equivalency, Compound Type: qHTS ECL - Pharmacopeia]”.
Consider `CCOc1ccc(OCC)c(NC(=O)CN(C)S(=O)(=O)c2cccc3nsnc23)c1`, for which the result under setting [1] was inactive.
Still for that read-out and setting: the value for `N#Cc1ccc(CN2CCCC3(CCN(C(=O)c4ccco4)CC3)C2)cc1` was “inactive [dye equivalency, Compound Type: qHTS ECL - Pharmacopeia]”; that for `CCOC(=O)c1[nH]c2ccccc2c1N=C(C)N(CC)CC` was “inactive”.
Same read-out and setting: the result for `CCc1nnc(NC(=O)c2c(O)c3c([nH]c2=O)CCCC3)s1` reads “inactive”; that for `O=C1c2ccccc2C(=O)N1c1ccccc1S(=O)C(F)(F)F` (configuration not stated), “inactive [dye equivalency, Compound Type: qHTS ECL - DPISMR]”; that for `CC(=NC1CCN(Cc2ccccc2)CC1)c1c(O)[nH]c(=O)[nH]c1=O`, “inactive [dye equivalency, Compound Type: qHTS ECL - DPISMR]”.
Turning to `CC1(C)CC(=O)C2=C(C1)NCN(CCCN1CCOCC1)C2`, the outcome under setting [1] was “inactive [dye equivalency, Compound Type: qHTS ECL - DPISMR]”.
As for `NC(=O)CSC1=Nc2ccccc2C2=NC(CCC(=O)NCc3ccc(F)cc3)C(=O)N12` (configuration not stated), the outcome under setting [1] is “inactive [dye equivalency, Compound Type: qHTS ECL - DPISMR]”.
For the compound `CCCOP(=O)(c1ccc(N(C)C)cc1)C(O)c1cc(OC)c(OC)c(OC)c1` (configuration not stated), under setting [1], the outcome was “inactive [dye equivalency, Compound Type: qHTS ECL - DPISMR]”.
The same measure, in the same setting: the value for `COc1ccccc1-c1nc(NCc2cccs2)c2ccccc2n1` was “inactive [dye equivalency, Compound Type: qHTS ECL - Pharmacopeia]”.
The same measure, in the same setting: the result for `CC(=O)N1CCC(C(=O)Nc2nc(-c3ccccc3)ns2)CC1` reads “inactive [dye equivalency, Compound Type: qHTS ECL - DPISMR]”.
On the same count and under the same terms, the value for `N#Cc1cccc(-c2ccc3ncnc(NCc4cccs4)c3c2)c1` was “inactive [dye equivalency, Compound Type: qHTS ECL - Pharmacopeia]”; that for `COc1ncc2nc(-c3ccc(Cl)cc3)c(=O)n(-c3ccccc3)c2n1` was “inactive [dye equivalency, Compound Type: qHTS ECL - Pharmacopeia]”.
As for `COc1ccc2c3c(c(=O)oc2c1OCC(=O)C(C)(C)C)CCCC3`, the outcome under setting [1] was “inactive [dye equivalency, Compound Type: qHTS ECL - DPISMR]”.
Regarding `CCOc1ccccc1-n1c(SCC(=O)N2CCCC2)nnc1-c1ccoc1C`, the result under setting [1] was inactive.
As for `CCOC(=O)N1CCC(NC(=O)CN2C(=O)COc3ccc(C(C)(C)C)cc32)CC1`, the outcome under setting [1] is “inactive [dye equivalency, Compound Type: qHTS ECL - DPISMR]”.
As for `CC1(C)CC(=O)C=C(NCc2ccncc2)C1`, under setting [1], the outcome was inactive.
As for `Oc1ccc2ccccc2c1C=NCc1c(O)ccc2ccccc12`, the outcome under setting [1] is “inactive [dye equivalency, Compound Type: qHTS ECL - NCI]”.
Same read-out and setting: the result for `COc1cccc(NS(=O)(=O)c2ccc3[nH]cc(C(=O)NCCCOC(C)C)c(=O)c3c2)c1` reads “inactive”; that for `O=c1c2c(nc3n1CCCCC3)sc1c(O)cccc12`, “inactive”.
`O=C(CN1CCN(c2ccc(F)cc2)CC1)Nc1cccc(C(F)(F)F)c1`: the outcome under setting [1] was “inactive [dye equivalency, Compound Type: qHTS ECL - DPISMR]”.
Take `CCc1c(C)nc(N)n2c(SCC(=O)N3CCN(c4ccccc4)CC3)nnc12`: under setting [1], the result was inactive.
Still for that read-out and setting: the value for `O=C(Nc1cccc(F)c1)N1CCC2(CC1)CCN(S(=O)(=O)c1ccccc1)CC2` was “inactive [dye equivalency, Compound Type: qHTS ECL - Pharmacopeia]”.
Still for that read-out and setting: the result for `COc1ccc(-c2nnc(SCC(=O)c3ccco3)n2-c2ccccc2)cc1` reads “inactive”.
For `CCn1c(SCC(=O)NCC2CCCO2)nc2cc(S(=O)(=O)N3CCCCC3)ccc21` (configuration not stated), the result under setting [1] was inactive.
On the same count and under the same terms, the result for `O=c1c(-c2cccs2)nc2cnc(Oc3ccccc3)nc2n1-c1ccccc1` reads “inactive [dye equivalency, Compound Type: qHTS ECL - Pharmacopeia]”; that for `COCCn1c(=O)c(-c2cccc(F)c2)nc2cncnc21`, “inactive [dye equivalency, Compound Type: qHTS ECL - Pharmacopeia]”; that for `CCCn1c(SCC(N)=O)nnc1C(C)C`, “inactive”.
On the same count and under the same terms, the result for `C=CCNC(=O)CCCC(=O)NCC=C` reads “inactive [dye equivalency, Compound Type: qHTS ECL - DPISMR]”.
With `CN1CCN2c3ccccc3Cc3ccccc3[C@@H]2C1`, the outcome is, setting by setting: (dye equivalency, Compound Type: qHTS ECL - Prestwick) “inactive”; (dye equivalency, Compound Type: qHTS ECL - SigmaAldrich) “inactive”.
For `CSc1nc(O)c(Cc2ccccc2)c(=O)[nH]1`, the result under setting [1] was inactive.
Consider `O=C(Cn1c(-c2ccc(Cl)cc2)noc1=O)N1CCN(c2ccccc2F)CC1`, for which the outcome under setting [1] was inactive.
The same measure, in the same setting: the value for `CCN(Cc1cc2cc(C)ccc2[nH]c1=O)S(=O)(=O)c1ccccc1` was “inactive”.
On to `CCCCOc1ccc(Cl)cc1CSc1nncn1N`, for which the outcome under setting [1] is “inactive [dye equivalency, Compound Type: qHTS ECL - DPISMR]”.
As to `O=c1cc(-c2ccccc2)[nH]c2nc(Cl)ccc12`, the outcome under setting [1] is “inactive [dye equivalency, Compound Type: qHTS ECL - SigmaAldrich]”.
